The supplement of paper PMC11219838
Unmarked numbers belong to inactive results.

Tested on: Caenorhabditis elegans L1 (N2)
Test: survival and reproduction score of C. elegans L1 (0: 0-10 living worms, 1: 11-20, 2: 21-50, 3: >50, 4: overgrown) (score 0-4); higher = more worms, less nematicidal, active = 1 or less; extreme values may be limits of the assay
Details: 60 µM; 6 days; temperature: 20 °C
Procedure, shortened: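 Synchronized C. elegans N2 L1s (about 20 per well) were grown in 96-well plates in liquid NGM with E. coli HB101 and compound at 60 µM final (0.6% v/v DMSO), shaken sealed at 200 rpm and 20 °C for 6 days. The ordinal score for survival and reproduction counted living worms per well under a dissection microscope. The scale ran 0 (0–10 worms) to 4 (overgrown, starved), averaged over two biological replicates.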

With Cc1ccccc1OCc1nc(-c2cccs2)no1 the “survival and reproduction score” value was 1 (active).
With O=C(Nc1ccc(-c2noc(COc3ccccc3)n2)cc1)c1ccc(F)cc1 the “survival and reproduction score” value was 1 (active).
In the case of Cc1ccc(-c2noc(-c3cccc(C)c3)n2)cc1, the “survival and reproduction score” value is reported as 0 (active).
For Cc1ccc(-c2nc(-c3cccnc3)no2)cc1Cl, the “survival and reproduction score” value was 0 (active).

Cc1ccc(OCc2nc(-c3ccc4c(c3)OCO4)no2)cc1C and Cc1cc(OCc2nc(-c3ccc(NC(=O)c4ccc5c(c4)OCO5)cc3)no2)ccc1Cl are the same in “survival and reproduction score” value: 4 for the first, 4 for the second.

Cc1cccc(NC(=O)CSc2nnc(-c3ccncc3)o2)c1C and O=C(CSc1nnc(-c2ccccc2)o1)Nc1cccc(F)c1 are the same in “survival and reproduction score” value: 4 for the first, 4 for the second.

Cc1cc(OCc2nc(-c3ccccn3)no2)ccc1Cl and Clc1ccc(OCc2nc(-c3ccccn3)no2)c(Br)c1 are the same in “survival and reproduction score” value: 4 for the first, 4 for the second.

First: CC(C)(C)c1ccc(-c2nnc(SCc3cccc(C#N)c3)o2)cc1
Second: Brc1ccc(-c2nnc(SCc3ccccc3)o2)cc1
The “survival and reproduction score” value of the first is lower: 3.5 for the first, 4 for the second.

Clc1cccc(-c2nc(-c3ccc4c(c3)OCO4)no2)c1 and Cc1ccc(-c2noc(-c3ccc(Cl)cc3)n2)cc1 are the same in “survival and reproduction score” value: 4 for the first, 4 for the second.

CCc1nc(-c2ccc(-c3ccccc3)nc2OC)no1 and CCOc1nc(-c2ccccc2)ccc1-c1noc(CC)n1 are the same in “survival and reproduction score” value: 4 for the first, 4 for the second.

First: Cc1ccccc1-c1nnc(SCc2ccc(F)cc2)o1
Second: Fc1cccc(Cl)c1CSc1nnc(-c2ccccc2Cl)o1
The “survival and reproduction score” value of the first is lower: 3.5 for the first, 4 for the second.

Compared with c1csc(-c2nnc(-c3cccs3)o2)c1, Cc1ccc(-c2nnc(SCC(=O)NCc3ccccc3)o2)cc1 is higher in “survival and reproduction score” value: 2 for the first, 4 for the second.

COc1ccc(-c2noc(COc3ccc(C)cc3C)n2)cc1 and COc1ccc(-c2noc(CSc3nc4cc(C)ccc4[nH]3)n2)cc1 are the same in “survival and reproduction score” value: 4 for the first, 4 for the second.

Compared with CC(C)(C)NC(=O)CSc1nnc(-c2ccc(C(C)(C)C)cc2)o1, Cc1ccccc1CSc1nnc(-c2ccco2)n1C is lower in “survival and reproduction score” value: 4 for the first, 2 for the second.

COc1ccccc1-c1noc(-c2ccccc2F)n1 and COc1ccccc1-c1nc(-c2ccccc2Cl)no1 are the same in “survival and reproduction score” value: 4 for the first, 4 for the second.

CCOc1nc(-c2ccc(C)cc2)ccc1-c1noc(CC)n1 and Cc1ccccc1OCc1nc(-c2ccc(Cl)cc2)no1 are the same in “survival and reproduction score” value: 4 for the first, 4 for the second.

Going from Clc1ccc(OCc2nc(-c3ccc(Br)o3)no2)cc1 to COc1cccc(-c2noc(COc3ccc(Br)cc3)n2)c1, the “survival and reproduction score” value rises from 3.5 to 4.

O=C(Nc1ccccc1-c1nc(-c2ccncc2)no1)c1ccc(Cl)cc1 and CCOc1ccccc1-c1nc(-c2ccc(Cl)cc2)no1 are the same in “survival and reproduction score” value: 4 for the first, 4 for the second.

Cc1ccc(OC(C)c2nc(-c3cccnc3)no2)cc1 (stereo not drawn) and Cc1ccc(C)c(OCc2nc(-c3cccnc3)no2)c1 are the same in “survival and reproduction score” value: 4 for the first, 4 for the second.

Cc1ccc(-c2noc(-c3ccc(Br)cc3)n2)cc1 and COc1cccc(-c2noc(-c3cc(C)ccc3C)n2)c1 are the same in “survival and reproduction score” value: 4 for the first, 4 for the second.

c1cncc(-c2noc(COc3cccc4ccccc34)n2)c1 and Cc1cc(OCc2nc(-c3ccncc3)no2)cc(C)c1Br are the same in “survival and reproduction score” value: 4 for the first, 4 for the second.
